Screening results from PubChem BioAssay.
Hits are enriched below; roughly 2.7% of the tested compounds scored in any of these assays.
ANO1 activ = activators or potentiators of mouse TMEM16A chloride channel; Q8BHY3; HEK293 TMEM16A/YFP-H148Q/I152L, iodide quench fluorescence; hits give low values; B-score at 10 µM; hit rate 0.3% among 340,000;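 active = fluorescence-ratio B-score plate-corrected deviation score at least 3 library SD below zero, with starting fluorescence score within 5 deviations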;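 note: channel opened by trigger with iodide after compound preincubation; score built on the fluorescence ratio of max minus min over baseline; more negative score means more quench and so TMEM16A activation or potentiation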
FID counter = counter-screen for HCV NS3 helicase inhibitors: DNA intercalator displacement | inhibition, % at 7.9 µM | hit rate 0.17% among 290,000 | DNA fluorescent intercalator displacement, fluorescence; in the data active = inhibition above about 37%;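 note: higher means more ethidium bromide displaced from hairpin DNA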
PP1 counter = counter-screen for PP5 inhibitors: inhibitors of human PP1-alpha; inhibition, % at 6.7 µM; hit rate 0.9% among 320,000; purified PP1alpha, OMFP fluorescence; AID 2235;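 active = inhibition above the mean inhibition of all tested compounds plus 3 SD, computed separately for each screening campaign, cut at about 15% in these data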
TMEM16A inh = inhibitors of mouse TMEM16A calcium-activated chloride channel; Q8BHY3; HEK293 TMEM16A/YFP iodide influx fluorescence, ionomycin; normalized B-score (activity score, 25-100; higher = stronger inhibition) at 10 µM; hit rate 1.2% among 310,000;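 active = ratio plate-corrected score three or more library SD toward inhibition, starting fluorescence score within five deviations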;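 note: score derived from kinetic fluorescence span divided by baseline fluorescence per well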
PREPL inh = inhibits the human prolyl oligopeptidase-like enzyme. hit rate 0.68% among 320,000. inhibition, % at 5.96 µM. recombinant PREPL, fluorescence polarization activity-based probe; in the data active = inhibition above about 43%
Target sequence (Q4J6C6 whole entry, looked up): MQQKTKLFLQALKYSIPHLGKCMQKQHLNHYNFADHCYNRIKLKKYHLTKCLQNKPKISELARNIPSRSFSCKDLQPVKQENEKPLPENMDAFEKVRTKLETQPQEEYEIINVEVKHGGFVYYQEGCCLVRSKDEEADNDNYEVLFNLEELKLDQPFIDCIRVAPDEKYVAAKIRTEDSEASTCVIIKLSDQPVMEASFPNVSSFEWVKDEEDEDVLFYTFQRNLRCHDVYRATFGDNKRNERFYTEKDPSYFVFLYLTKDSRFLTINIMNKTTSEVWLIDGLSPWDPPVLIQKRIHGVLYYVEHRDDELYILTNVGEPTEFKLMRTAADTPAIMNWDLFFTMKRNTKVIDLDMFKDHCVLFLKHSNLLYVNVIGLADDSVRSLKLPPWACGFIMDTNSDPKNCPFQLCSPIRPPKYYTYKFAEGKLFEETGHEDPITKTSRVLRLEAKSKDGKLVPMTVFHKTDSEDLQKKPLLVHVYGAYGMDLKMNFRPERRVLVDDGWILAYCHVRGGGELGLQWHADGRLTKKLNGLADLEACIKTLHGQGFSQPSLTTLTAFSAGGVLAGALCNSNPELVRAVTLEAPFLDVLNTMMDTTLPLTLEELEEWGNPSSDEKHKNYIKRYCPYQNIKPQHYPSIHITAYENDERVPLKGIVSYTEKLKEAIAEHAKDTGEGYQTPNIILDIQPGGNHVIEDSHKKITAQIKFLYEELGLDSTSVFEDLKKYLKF
PP5 inh = inhibitors of human protein phosphatase 5 (PP5) | P53041 | purified PP5c, OMFP substrate fluorescence | inhibition, % at 6.7 µM | hit rate 0.18% among 320,000;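 active = inhibition above the campaign's mean inhibition across all tested compounds plus 3 SD, cut at about 9.5% in these data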
Large screens that a line does not name were inactive; ! = a repeat was not active.

COc1ccc(-c2sc3ccccc3c2C#CCO)cc1	TMEM16A inh 25
N=c1n(CC(=O)c2cccs2)c2ccccc2n1Cc1ccccc1	none
O=c1[nH]c(=O)n(Cc2ccco2)c2c1C(C(F)(F)F)(C(F)(F)F)N=C(CCc1ccccc1)N2	none
N#CC(C#N)=C1SC(=Nc2ccccc2)C(=Nc2ccccc2)N1c1ccccc1	none (no result: FID counter, PP1 counter, TMEM16A inh, PREPL inh, PP5 inh)
CC(=O)Oc1c(C)cc(Cl)cc1C(=O)Nc1ccc([N+](=O)[O-])cc1Cl	TMEM16A inh 100
COc1cc(CN(C)Cc2cc(=O)oc3cc(C)c(Cl)cc23)ccc1OC(F)F	none
COC(=O)c1ccc(NC(=O)CNC(=O)c2sc3ccccc3c2Cl)cc1	PP1 counter 15 (no result: FID counter, TMEM16A inh)
O=C(NCCc1ccccc1)C1CCC(=O)N1C1CCCC1 (stereo unspecified)	none
Cc1cccc(C(=O)NCC(=O)N2CCCCCCC2)c1	none (no result: FID counter, TMEM16A inh)
C=CCn1c(SCC(=O)N2CCN(c3ccc(F)cc3)CC2)nnc1-c1ccco1	TMEM16A inh 25
CCN(CC)S(=O)(=O)c1ccc(Cl)c(C(=O)NNC(=O)c2csc(N3CCOCC3)n2)c1	none (no result: FID counter, PP1 counter, TMEM16A inh, PREPL inh, PP5 inh)
O=C(NNC(=S)NC(=O)c1cccc([N+](=O)[O-])c1)c1ccc(Br)cc1	TMEM16A inh 100
O=C(Nc1ccc2c(c1)CCCN2C(=O)c1ccccc1)c1ccccc1	none
C/C=C(/C)C(=O)OC1CC(C)(C)C[C@H]2C3=CC[C@@H]4[C@@]5(C)CCC(O[C@@H]6O[C@@H](C(=O)O)[C@@H](O)C(O[C@@H]7OC[C@H](O)[C@@H](O)[C@@H]7O[C@@H]7OC(CO)C(O)[C@@H](O)[C@@H]7O)C6O[C@@H]6OC(CO)C(O)C(O)C6O)[C@@](C)(CO)[C@@H]5CC[C@]4(C)[C@]3(C)CC(O)[C@@]12CO (stereo partly specified)	ANO1 activ -37 (no result: FID counter, PP1 counter, TMEM16A inh, PP5 inh)
CC(=O)N1CCCc2cc(S(=O)(=O)N3CCCC(C(=O)N4CCN(c5cc(C)ccc5C)CC4)C3)ccc21 (stereo unspecified)	ANO1 activ -4.9, TMEM16A inh 25
COc1ccc(-c2noc(-c3ccccc3-c3ccccc3)n2)cc1	TMEM16A inh 25
Cc1c(NC(=S)N/N=C/c2ccc(O)cc2)c(=O)n(-c2ccccc2)n1C	none
O=C(c1ccccc1)C1(c2ccccc2)OC1c1ccccc1 (stereo unspecified)	none (no result: FID counter, PP1 counter, TMEM16A inh, PREPL inh, PP5 inh)
CCc1noc(C)c1C(=O)NCCc1ccccc1	none (no result: FID counter)
CCOc1ccc(/C=C2/SC(=O)NC2=S)cc1	none
CC(/C=N/NC(=O)c1cnccn1)=C\c1ccco1	none
COc1ccccc1C(=O)C1CCCN(C(=O)c2cnn(C(C)C)c2)C1 (stereo unspecified)	none
O=[N+]([O-])c1ccc(O)c(/C=N/n2cnc3ccccc32)c1	TMEM16A inh 25
COC(=O)C1=C(Nc2ccccc2NC(=O)c2ccccc2C(=O)O)CSC1	none
CCOC(=O)c1ccc(NC(=O)C2COc3ccccc3O2)cc1 (stereo unspecified)	none
CC(C)CCCN1C(Nc2ccccc2)=NC[C@@H]1C	none
Nc1ccc(Sc2cc(Cl)nc(N)n2)cc1	none (no result: ANO1 activ)
Cc1cc2nc(NCCCO)n(CC(=O)c3cc(C(C)(C)C)c(O)c(C(C)(C)C)c3)c2cc1C	TMEM16A inh 100 (no result: FID counter)
CCC(O)(Cc1ccccn1)Cc1ccccn1	none (no result: FID counter, PP1 counter, TMEM16A inh, PREPL inh, PP5 inh)
N#CC(c1cccc(Cl)c1)c1ccc2c(C(F)(F)F)cc(C(F)(F)F)nc2n1 (stereo unspecified)	ANO1 activ -4.8, TMEM16A inh 100
COc1ccc(NS(=O)(=O)c2ccc(NC(=S)NC(=O)C(C)C)cc2)cc1	TMEM16A inh 25
Cc1csc2nc(O)c(C(=O)NCc3ccc4c(c3)OCO4)c(=O)n12	PP1 counter 17.1 (no result: FID counter)
COC(=O)C1=C(Nc2ccccc2NS(=O)(=O)c2ccc(C(F)(F)F)cc2Cl)CSC1	TMEM16A inh 25
CN1C(=O)/C(=C/c2cc(N=Nc3ccccc3)ccc2O)SC1=S	TMEM16A inh 100
CCOC(=O)N1CCN(CCC(=O)Nc2cccc(Br)c2)CC1	PP1 counter 18!
CC(=O)Nc1ccc(NC(=O)CNC(=O)c2sc3ccccc3c2Cl)cc1	none (no result: FID counter)
COc1ccc(CN(C)C(=O)c2ccc(NC(=O)CC3SC(N4CCCCC4)=NC3=O)cc2)c(OC)c1 (stereo unspecified)	none (no result: FID counter, PP1 counter, TMEM16A inh, PREPL inh, PP5 inh)
CCOc1ccc(OCC(=O)Nc2ccc(N3CCCCC3)cc2)cc1	none
CCC[C@@H](O)c1cc2cc(OC)c(OC)cc2c(=O)o1	none (no result: FID counter, TMEM16A inh)
CC[C@@H](C)[C@@H]1CN([C@@H](CN2CCC[C@H]2CN2C(N)=NC[C@H]2CC(C)C)C(C)C)C(=N)N1CCCC1CCCC1	none (no result: ANO1 activ, FID counter, PP1 counter, TMEM16A inh, PP5 inh)
CC(C)NS(=O)(=O)c1ccc(NC(=O)C(C)Oc2ccc(C(=O)c3ccccc3)cc2)cc1 (stereo unspecified)	TMEM16A inh 100
COc1ccc(-c2csc(NC(=O)c3ccccc3NS(=O)(=O)c3ccc(C)cc3)n2)cc1	TMEM16A inh 100
Cc1ccc2[nH]c(O)c(N=NC(=O)C3CC3c3ccccc3)c2c1Br (stereo unspecified)	none
O=c1c2ccc(Cl)cc2nc(-c2cccc(C(F)(F)F)c2)n1O	PP1 counter 16.4
NC(=O)c1ccccc1NC(=O)COc1ccc2c(c1)OCO2	none
Cc1ccc2cc(CCl)c(Cl)nc2c1	none
c1ccc(-c2ccc(OCCCNC3CCCC3)cc2)cc1	FID counter 41
O=C(N/N=C/c1ccc(Cl)cc1Cl)c1cccc(F)c1	none
CC1(c2nnc(Cc3ccccc3)o2)CC(c2ccc(Br)cc2)=NO1 (stereo unspecified)	PP1 counter 15.6 (no result: FID counter)
Cc1ccc(S(=O)(=O)c2c(N)n(CCN3CCOCC3)c3nc4ccccc4nc23)cc1C	ANO1 activ -20.1
Cn1c(COc2cccc3ccccc23)nnc1SCC(=O)OC1CCCCC1	none
CN(N)c1nc(C(F)(F)F)nc2ccccc12	none
O=C(/C=C/c1ccccc1O)c1ccc(Cl)cc1	PP1 counter 16.6
COc1ccccc1N1CCN(C(=O)C2CCCN(S(=O)(=O)c3ccc4c(c3)CCCN4C(C)=O)C2)CC1 (stereo unspecified)	TMEM16A inh 25
O=C(Cn1cnc2sc(-c3ccccc3)cc2c1=O)NCc1ccccc1	PP1 counter 15.2
O=C1CC(=C2c3ccccc3-c3ccccc32)C(=O)N1CCN1CCN(c2ccccc2)CC1	PP1 counter 17
O=C(CCc1ccccc1)Nc1nnc(-c2ccc3c(c2)OCCO3)o1	none
